Source: PubChem (National Center for Advancing Translational Sciences (NCATS))
Cruzain noTriton: qHTS Assay for Promiscuous and Specific Inhibitors of Cruzain (without detergent); Cruzipain (Trypanosoma cruzi), P25779; purified cruzain, Z-FR-AMC fluorescence, no detergent; Potency, µM, hits mostly inhibitors; actives 2.3% (n = 200,000); further: nearly all actives have a fitted effect of over 40% in size
Target sequence (P25779 123-467 limits assumed): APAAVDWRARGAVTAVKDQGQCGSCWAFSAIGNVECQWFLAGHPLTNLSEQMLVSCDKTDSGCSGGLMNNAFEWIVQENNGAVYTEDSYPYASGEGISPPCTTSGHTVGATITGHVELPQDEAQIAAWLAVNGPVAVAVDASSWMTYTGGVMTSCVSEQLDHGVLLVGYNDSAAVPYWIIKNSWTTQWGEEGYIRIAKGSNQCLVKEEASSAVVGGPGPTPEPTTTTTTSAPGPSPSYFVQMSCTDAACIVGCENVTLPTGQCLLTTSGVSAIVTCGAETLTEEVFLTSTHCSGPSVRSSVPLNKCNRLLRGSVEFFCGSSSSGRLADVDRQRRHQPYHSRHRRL
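Purified cruzain at 1.5 nM, pre-incubated 15 min with compound at room temperature in 100 mM sodium acetate pH 5.5, 5 mM DTT, 0.00005% Triton X-100. Reaction started with 2 uM Z-FR-AMC; AMC fluorescence increase over 60 s gives rate.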
Cruzain inh Det: qHTS Assay for Promiscuous and Specific Inhibitors of Cruzain (with detergent) | Cruzipain (Trypanosoma cruzi), P25779 | actives 0.43% (n = 200,000) | Potency, µM, usual class: inhibitors | purified cruzain, Z-FR-AMC fluorescence, 0.01% Triton; further: nearly all actives have a fitted effect of over 40% in size
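Detergent-containing run (0.01% Triton X-100) in acetate buffer pH 5.5 with 5 mM DTT: enzyme at 1.5 nM final, 15 min compound preincubation at room temperature, then 2 uM Z-FR-AMC substrate. Activity taken as 60 s fluorescence increase at 360/450 nm.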
Each line names hits and unclear results; the compound was inactive in the other large screens. Only some compounds are listed: those with a hit (about 2.6% of all), similar ones and a draw of the others. The call rests on the fitted dose curve; in most records, active means well fitted curve in the direction sought with a large enough effect; inconclusive means small, poorly fitted or top-dose-only effect, or another doubt; inactive means no such curve, though single readings can be large; an effect the other way counts as inactive or inconclusive.

CCOC(=O)C1(N(CC)CC)Sc2cc(C)ccc2NC1=O (stereo not drawn)	none
Cc1ccc(-n2nc3cc(C)c(NC(=S)NC(=O)/C=C/c4ccco4)cc3n2)cc1	Cruzain noTriton inconclusive
Cc1ccc(NC(=O)CSc2nsc(SCC(=O)Nc3ccc(C)cc3C)c2C#N)c(C)c1	Cruzain noTriton 10µM
CC(NC(=O)c1ccc(Nc2nc3ccccc3n3nnnc23)cc1)c1ccccc1 (stereo not drawn)	none
O=C(COc1ccccc1)NC1CCCCC1	none
COc1ccc(NC(=O)C2CCC(CNS(=O)(=O)c3csc(C(N)=O)c3)CC2)cc1 (stereo not drawn)	none
COc1ccc(OCCn2cc(/C=N/NC(=O)c3ccncc3)c3ccccc32)cc1	Cruzain noTriton inconclusive
COC(=O)CSc1nnc([C@H](CC(C)C)NC(=O)OC(C)(C)C)o1	Cruzain inh Det inconclusive
COCCNC(=O)CCCn1c(=O)c2ccccc2n(CC(=O)NCCC2=CCCCC2)c1=O	none
CCC1CCCCN1C(=O)Cn1c(=O)oc2cc(S(=O)(=O)N3CCCCC3)ccc21 (stereo not drawn)	none
Cc1ccc(CNC(=O)Cn2cc(C(=O)c3ccc(Cl)cc3)c(=O)c3ccc(C)nc32)cc1	none
Cc1cccc(NC(=O)Cn2nnc(C(=O)Nc3ccc(F)c(Cl)c3)c2N)c1	Cruzain noTriton 25.1µM
C/C(=N/NS(=O)(=O)c1ccc(C)cc1)c1cccc(NC(=O)c2cccc(Cl)c2)c1	none
Cc1cccc(C(=O)NC(NC(=S)Nc2ccc(S(N)(=O)=O)cc2)C(Cl)(Cl)Cl)c1 (stereo not drawn)	Cruzain noTriton 25.1µM, Cruzain inh Det 12.6µM
CCc1cccc(NC(=O)CN2C(=O)COc3ccc(S(=O)(=O)Nc4ccccc4)cc32)c1	none
O=C(NCc1cccc(F)c1)c1ccc(N2C(=O)Cn3c(cc4sccc43)C2=O)cc1	Cruzain noTriton 25µM
O=C(NCc1ccccc1)c1ccc2c(c1)N(Cc1cccc(Cl)c1)C(=O)c1ccccc1S2(=O)=O	Cruzain noTriton inconclusive
CC(C)NC(=O)c1ccc(Cn2c(SCC(N)=O)nc3ccccc3c2=O)cc1	none
COC(=O)c1ccc(CSc2nc3scc(-c4cccs4)c3c(=O)[nH]2)o1	Cruzain noTriton 15.8µM
CCCCCn1c(=O)[nH]c2cc(C(=O)N3CCN(c4cccc(C)c4)C(C)C3)ccc2c1=O (stereo not drawn)	none
CC(/C=N\Nc1nnc2c(n1)[nH]c1c(C)cccc12)=C\c1ccco1	Cruzain noTriton 3.98µM
Cc1ccc(N2CCN(C(=O)c3cn(C)c4ccc(S(=O)(=O)N5CCC(C)CC5)cc4c3=O)CC2C)cc1 (stereo not drawn)	none
N#Cc1ccc(-c2ccccc2)nc1SCC(=O)c1cccc(Cl)c1	Cruzain noTriton 13µM
CC(=O)c1cccc(NC(=O)c2cc(-c3ccc(C)cc3)on2)c1	Cruzain noTriton 25.1µM
CC(=O)NC(Cc1c[nH]c2ccccc12)C(=O)NCc1ccc2c(c1)OCO2 (stereo not drawn)	none
c1ccc2sc(Nc3nc4cc5c(cc4s3)OCO5)nc2c1	Cruzain noTriton 25µM
CC1CCCCN1c1nnc(NC(=O)Nc2ccccc2F)s1 (stereo not drawn)	Cruzain noTriton inconclusive
CCOc1ccccc1NS(=O)(=O)c1c(-c2ccc(C)cc2)csc1C(=O)OC	Cruzain noTriton inconclusive
Cc1ccc(Nc2c(-c3c[nH]c4ccccc34)nc3cc(C)ccn23)cc1	Cruzain noTriton inconclusive
COc1ccccc1CNC(=O)Cn1c(=O)nc(-c2ccccc2F)c2cc(Cl)ccc21	none
Cc1no[n+]([O-])c1COc1ccc(/C=C2\NC(=S)NC2=O)cc1	Cruzain noTriton 31.6µM
CC1=C(c2ccc(C)c(C)c2)S(=O)(=O)N(Cc2ccc(C(=O)NC(C)c3ccccc3)cc2)C1=O (stereo not drawn)	none
CCOC(=O)C1CCN(C(=O)c2ccc(NC(=O)c3nsc4ccccc34)cc2)CC1	none
Cc1ccc(CNC(=O)c2cc3c(=O)n(C)c4ccccc4c3n2C)cc1	Cruzain noTriton inconclusive
CCCN1Cc2cccc(C(=O)Nc3ccc(OC)cc3OC)c2C1=O	none
Cc1nn(-c2ccccc2)c(C)c1/C=N/NC(=O)CSc1nc2ccccc2c(=O)n1-c1ccc(Br)cc1	Cruzain noTriton 15.8µM
CCc1ccc(NC(=O)CC2C(=O)N(c3cccc(C)c3)C(=O)N2CCC(C)C)cc1 (stereo not drawn)	none
COc1cc(C2Nc3cccc4cccc(c34)N2)cc(OC)c1O	none
COc1ccc(/C=N/NC(=O)c2cccc([N+](=O)[O-])c2)cc1OC(=O)c1ccccc1	Cruzain noTriton 25.1µM
Cc1ccc(NC(=O)c2cc3c(s2)CCC3)cc1S(=O)(=O)N1CCOCC1	none
CCc1cnc2c(c1SCC(=O)c1ccc(OC)cc1)c(=O)n(C)c(=O)n2C	Cruzain noTriton inconclusive
COc1ccc(CNC(=O)/C(C#N)=C2\N=C(NC(=O)c3cccs3)c3ccccc32)cc1	Cruzain noTriton 25.1µM
Cc1ccc(-c2nc3ccccc3s2)cc1NC(=S)NC(=O)c1cccc2ccccc12	Cruzain noTriton 6.31µM
Cc1ccc(C(=O)COC(=O)c2cc(-c3cccs3)nc3ccccc23)cc1	Cruzain noTriton inconclusive
O=C(Nc1cccc(Cl)c1Cl)C1CC(=O)N(c2ccc(Br)cc2)C1 (stereo not drawn)	Cruzain noTriton 25µM
COc1ccc(C(=O)NCCc2sc(-c3cccc(F)c3)nc2C)cc1	none
O=C(Nc1ccccc1N1CCCC1)c1cccc(-c2cc3ccccc3oc2=O)c1	Cruzain noTriton 25.1µM
COc1cccc(OCc2nc3c4cnn(-c5ccccc5)c4ncn3n2)c1	Cruzain noTriton 25.1µM
CCOC(=O)C1CCN(c2nc(-c3ccccc3)nc3c2oc2ccccc23)CC1	Cruzain noTriton 20µM
COc1cccc(/C=N/NC(=O)c2ccc(CN3c4cccc5cccc(c45)S3(=O)=O)cc2)c1	Cruzain noTriton 20µM
Cn1c(=O)n(C)c2cc(NS(=O)(=O)c3ccc(C(C)(C)C)cc3)c(NCc3ccccc3)cc21	none
CC(=O)c1cc(-c2ccc(F)cc2)n(CCC(=O)NCc2ccc(C)cc2)c1C	none
COc1ccc(-c2cc(C(F)(F)F)nc(SCC(=O)N3CCCCC3)n2)cc1OC	none
C/C(=N\NC(=O)c1ccc(CN2CCOCC2)cc1)c1cccc([N+](=O)[O-])c1	none
CCCC(C)C(=O)Nc1nc(C)c(-c2csc(Nc3ccccc3OC)n2)s1 (stereo not drawn)	Cruzain noTriton inconclusive
C=CCn1c(=N)c(C(=O)NCCCOC)cc2c(=O)n3cccc(C)c3nc21	Cruzain noTriton inconclusive, Cruzain inh Det 32µM
O=C(c1ccccc1)[C@H]1[C@H](c2ccccc2)[C@@]2(N=C(c3ccccc3)OC2=O)C2c3ccccc3C=NN21 (stereo partly drawn)	Cruzain noTriton 10µM
CCN1CCN(c2oc(-c3ccc(COc4ccc(C)cc4)o3)nc2C#N)CC1	none
Cc1cc(Cl)ccc1NC(=O)c1cccc(NC(=O)N2CCSc3ncccc32)c1	none
COc1ccc(CNC(=O)CCC(=O)N2CCSc3ccccc32)cc1	none
Cn1cc(SCC(=O)Nc2ccc3c(c2)OCO3)c2ccccc21	none
COc1cc(NC(=O)CCn2c(-c3ccccc3)cc(C(C)=O)c2C)cc(OC)c1	none
O=C(c1cc(-c2cccs2)nc2ccccc12)N1CCN(S(=O)(=O)c2ccccc2)CC1	Cruzain noTriton inconclusive
CCOc1cccc(-c2nnc3sc(-c4ccc(C)cc4)nn23)c1	Cruzain noTriton inconclusive
O=S(=O)(c1ccccc1)N1CCN(c2nc(-c3cccs3)nc3ccccc23)CC1	Cruzain noTriton 16µM
CSc1cccc(-c2nnc(NC(=O)c3ccc4c(c3)OCCO4)o2)c1	none
O=S(=O)(c1ccc(Cl)cc1)c1nc(-c2ccccc2Br)oc1NCc1ccccc1	Cruzain noTriton inconclusive
